The source made the active and inactive calls.

Experiment [1] is described as follows: small molecules captured by biotinylated probe aFSTL3 – biochemical, small-molecule microarray, fluorescence 635/667, stem cell growth factor project, primary screen (AID 1064).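 Further: measures binding of the biotinylated anti-FSTL3 antibody to printed compounds.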 To be noted: higher = more signal.
The nature of experiment [2]: binders from COS7 lysate, DM2A8 probe, primary screen, torsin A project, cell lysate, small-molecule microarray, fluorescence 635/667 (AID 1065). To be noted: higher = more signal, COS7 lysate expressing mutant human TOR1A.
Experiment [3] is described as follows: small molecules captured by biotinylated probe aFGF2 – biochemical, small-molecule microarray, fluorescence 635/667, stem cell growth factor project, primary screen (AID 1067).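 Further: measures binding of biotinylated aFGF2 protein to printed compounds on slides; z-score merges feature fluorescence and signal-to-noise across triplicate slides.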 To be noted: higher = more signal.
Experiment [4] can be described thus: small molecules captured by biotinylated probe aFGF10 – biochemical, small-molecule microarray, fluorescence 635/667, stem cell growth factor project, primary screen (AID 1071).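 Further: score merges 667 nm spot intensity and signal to noise from triplicate slides.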 To be noted: higher = more signal.
In experiment [5] the target is Neurogenic locus notch homolog protein 2 (Homo sapiens) (UniProt Q04721). As to the kind of experiment: small molecules binding Notch2 protein – biochemical, small-molecule microarray, 635 nm fluorescence, stem cell growth factors, primary screen (AID 1073). To be noted: higher = more signal.
Sequence of Neurogenic locus notch homolog protein 2 (Homo sapiens) (Q04721 whole entry, looked up, canonical isoform): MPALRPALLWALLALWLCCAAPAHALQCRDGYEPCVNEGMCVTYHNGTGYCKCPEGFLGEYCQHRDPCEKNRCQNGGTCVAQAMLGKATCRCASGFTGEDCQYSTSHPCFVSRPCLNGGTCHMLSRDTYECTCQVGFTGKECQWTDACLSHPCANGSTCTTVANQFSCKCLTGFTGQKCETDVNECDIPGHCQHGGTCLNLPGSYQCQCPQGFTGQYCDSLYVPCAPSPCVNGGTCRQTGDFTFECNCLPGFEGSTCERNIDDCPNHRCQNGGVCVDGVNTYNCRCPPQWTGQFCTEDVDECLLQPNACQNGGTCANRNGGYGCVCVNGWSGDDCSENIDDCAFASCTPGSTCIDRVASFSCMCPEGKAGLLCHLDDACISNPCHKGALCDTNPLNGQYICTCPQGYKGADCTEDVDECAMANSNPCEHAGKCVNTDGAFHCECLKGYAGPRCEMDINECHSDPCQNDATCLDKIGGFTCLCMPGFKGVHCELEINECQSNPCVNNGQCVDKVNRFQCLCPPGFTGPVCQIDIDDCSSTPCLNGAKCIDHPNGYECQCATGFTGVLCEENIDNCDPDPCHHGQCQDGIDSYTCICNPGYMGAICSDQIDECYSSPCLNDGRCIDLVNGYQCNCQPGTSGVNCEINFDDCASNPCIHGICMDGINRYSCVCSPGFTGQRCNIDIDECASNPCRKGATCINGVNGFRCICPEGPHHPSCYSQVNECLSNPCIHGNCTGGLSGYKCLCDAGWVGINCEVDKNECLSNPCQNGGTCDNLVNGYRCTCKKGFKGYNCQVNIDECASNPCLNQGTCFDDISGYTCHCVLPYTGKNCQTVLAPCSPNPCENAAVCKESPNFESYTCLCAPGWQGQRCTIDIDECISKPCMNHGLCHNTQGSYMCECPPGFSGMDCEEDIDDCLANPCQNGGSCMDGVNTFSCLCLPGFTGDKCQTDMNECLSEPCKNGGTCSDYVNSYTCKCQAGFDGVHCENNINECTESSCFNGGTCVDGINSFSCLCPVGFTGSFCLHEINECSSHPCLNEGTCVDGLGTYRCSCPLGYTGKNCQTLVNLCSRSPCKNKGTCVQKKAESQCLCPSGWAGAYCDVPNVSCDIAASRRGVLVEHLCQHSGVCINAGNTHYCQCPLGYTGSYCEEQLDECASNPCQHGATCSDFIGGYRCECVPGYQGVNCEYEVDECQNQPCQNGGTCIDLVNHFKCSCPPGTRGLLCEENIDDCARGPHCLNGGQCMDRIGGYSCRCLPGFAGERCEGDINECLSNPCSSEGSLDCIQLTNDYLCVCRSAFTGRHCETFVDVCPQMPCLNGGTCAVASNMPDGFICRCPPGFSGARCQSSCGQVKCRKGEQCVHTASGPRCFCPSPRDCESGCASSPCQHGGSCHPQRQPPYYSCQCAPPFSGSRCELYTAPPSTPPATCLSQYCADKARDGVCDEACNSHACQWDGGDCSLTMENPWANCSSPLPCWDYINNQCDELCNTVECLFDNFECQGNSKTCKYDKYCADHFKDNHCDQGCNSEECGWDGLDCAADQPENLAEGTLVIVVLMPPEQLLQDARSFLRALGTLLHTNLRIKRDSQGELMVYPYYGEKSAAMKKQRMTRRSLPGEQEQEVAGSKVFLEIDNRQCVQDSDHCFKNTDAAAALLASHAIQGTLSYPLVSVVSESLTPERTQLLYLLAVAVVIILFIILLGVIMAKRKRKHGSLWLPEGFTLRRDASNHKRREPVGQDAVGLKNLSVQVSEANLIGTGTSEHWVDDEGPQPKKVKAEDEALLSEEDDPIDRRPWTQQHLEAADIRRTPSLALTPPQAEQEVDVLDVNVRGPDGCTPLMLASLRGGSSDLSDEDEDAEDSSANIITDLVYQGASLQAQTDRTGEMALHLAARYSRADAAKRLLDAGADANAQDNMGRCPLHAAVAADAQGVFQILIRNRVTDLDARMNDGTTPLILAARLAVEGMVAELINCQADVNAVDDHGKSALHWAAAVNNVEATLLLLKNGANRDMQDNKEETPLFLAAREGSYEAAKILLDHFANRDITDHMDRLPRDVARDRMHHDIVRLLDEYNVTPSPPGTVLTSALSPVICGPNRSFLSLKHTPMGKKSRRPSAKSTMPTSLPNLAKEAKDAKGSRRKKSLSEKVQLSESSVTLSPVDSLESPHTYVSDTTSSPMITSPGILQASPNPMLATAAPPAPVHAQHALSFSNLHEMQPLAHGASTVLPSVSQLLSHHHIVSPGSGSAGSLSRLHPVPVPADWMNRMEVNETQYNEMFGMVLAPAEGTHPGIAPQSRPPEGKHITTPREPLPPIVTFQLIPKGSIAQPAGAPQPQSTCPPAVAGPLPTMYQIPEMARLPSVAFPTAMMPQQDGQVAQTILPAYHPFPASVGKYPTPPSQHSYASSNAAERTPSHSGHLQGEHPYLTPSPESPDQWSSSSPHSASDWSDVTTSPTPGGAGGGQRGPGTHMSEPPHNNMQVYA
Experiment [6] concerns the target Pro-neuregulin-1, membrane-bound isoform (Homo sapiens) (UniProt Q02297). Description: small molecules binding neuregulin-1 protein – biochemical, small-molecule microarray, fluorescence 635/667, psychiatric disease protein project, primary screen (AID 1075).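 Further: score combines 667 nm spot fluorescence with signal to noise.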 As to conditions: NRG1 binding, 635 nm fluorescence, higher = more signal.
Experiment [7] has as its system Neuregulin-1 EGF-like domain. Description: small molecules binding NRG1 EGF domain – biochemical, small-molecule microarray, 635 nm fluorescence, primary screen (AID 1081).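 Further: binding of the protein to compounds printed on small-molecule microarray slides.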 To be noted: higher = more signal.
Experiment [8] is described as follows: FRG1 expression reporter modulators in myotubes – cell-based, C2C12 myotubes, firefly/Renilla luciferase, luminescence, FRG1 inhibition for FSHD, primary screen (AID 1084). As to conditions: FRG1 promoter luciferase, higher = more signal, called active from +8 up or from −8 down.
A short description of experiment [9]: small molecules captured by biotinylated probe aFST – biochemical, small-molecule microarray, fluorescence 635/667, stem cell growth factor project, primary screen (AID 1086).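 Further: score merges 667 nm fluorescence with signal-to-noise of each printed compound spot.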 As to conditions: higher = more signal.
Experiment [10] in a line: binders of probe aHhip on microarray, primary screen, stem cell growth factor project, biochemical, small-molecule microarray, fluorescence 635/667 (AID 1087).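 Further: score merges spot fluorescence at 667nm with spot signal to noise ratio.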 As to conditions: higher = more signal.
Experiment [11] deals with PRMT1 (protein arginine N-methyltransferase 1). As to the kind of experiment: small molecules binding arginine methyltransferase PRMT1 – biochemical, small-molecule microarray, 635 nm fluorescence, primary screen (AID 1088).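 Further: binding of Prmt1 protein to compounds spotted on small-molecule microarray slides.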 As to conditions: higher = more signal.
Experiment [12] is described as follows: growth effects on S. cerevisiae YJM789 – YJM789 clinical isolate, OD600, 24 h, basal, primary screen (AID 1089).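 Further: growth of clinical yeast isolate S. cerevisiae YJM 789 seeded 1000 cells per well; test concentration not given here.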 To be noted: higher = more signal, called active from +8 up or from −8 down.
Experiment [13] is described as follows: S. pombe growth modifiers, basal conditions – strain 972, OD600, 24 h, no modulator, primary screen (AID 1090).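 Further: basal condition with compound alone and no growth modifier present; test concentration not given here.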 As to conditions: S. pombe 972 growth, higher = more signal, called active from +8 up or from −8 down.
A short description of experiment [14]: budding yeast growth modifiers under rapamycin – strain BY4716, OD600, 96 h, primary screen (AID 1091). Further: test concentration not given here. To be noted: S. cerevisiae BY4716 + rapamycin, higher = more signal, called active from +8 up or from −8 down.
For experiment [15], the target named is Torsin-1A-interacting protein 2 (Homo sapiens) (UniProt Q8NFQ8). As to the kind of experiment: small molecules binding lysate-expressed LULL1 – cell lysate, human LULL1 lysate, 635/667 nm fluorescence, primary screen (AID 1092).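 Further: probe is lysate of COS7 cells overexpressing human LULL1; score merges per-feature 667 nm fluorescence with signal-to-noise.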 To be noted: small-molecule microarray, hLULL1 lysate binding, 635 nm fluorescence; higher = more signal.
Sequence of Torsin-1A-interacting protein 2 (Homo sapiens) (Q8NFQ8 whole entry, looked up): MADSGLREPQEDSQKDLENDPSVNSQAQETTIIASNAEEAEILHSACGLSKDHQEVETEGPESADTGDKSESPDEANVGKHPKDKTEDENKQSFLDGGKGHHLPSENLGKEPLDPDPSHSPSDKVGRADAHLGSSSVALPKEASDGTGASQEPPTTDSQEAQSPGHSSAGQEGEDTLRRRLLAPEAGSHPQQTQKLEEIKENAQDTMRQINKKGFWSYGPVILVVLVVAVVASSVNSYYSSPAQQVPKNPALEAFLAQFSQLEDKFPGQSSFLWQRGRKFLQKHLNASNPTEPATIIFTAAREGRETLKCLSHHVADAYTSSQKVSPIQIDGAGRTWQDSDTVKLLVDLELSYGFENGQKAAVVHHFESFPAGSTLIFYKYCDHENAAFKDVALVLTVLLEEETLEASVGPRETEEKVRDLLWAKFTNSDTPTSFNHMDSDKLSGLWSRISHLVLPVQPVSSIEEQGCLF
Experiment [16] is described as follows: optical density change of DRC41 E. coli – strain DRC41, OD650, 24 h, E. coli filamentation project, primary screen (AID 1093).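 Further: MC1000 strain lacking acrAB efflux and sulA so SOS filamentation is blocked; test concentration not given here.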 As to conditions: E. coli DRC41 growth, higher = more signal, called active from +8 up or from −8 down.
A short description of experiment [17]: probe aLefty2 binding to arrayed compounds – biochemical, biotinylated probe, 635/667 nm fluorescence, primary screen (AID 1094).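 Further: score merges spot fluorescence near 667 nm with spot signal-to-noise ratio.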 As to conditions: small-molecule microarray, higher = more signal.
Experiment [18] has as its system Noggin (protein binding on small-molecule microarray). Description: small molecules binding Noggin protein – biochemical, 635/667 nm fluorescence, primary screen (AID 1095).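 Further: score merges 667 nm feature fluorescence with signal to noise over triplicate slides.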 As to conditions: 635 nm fluorescence, higher = more signal.
Experiment [19] concerns the target Neurogenic locus notch homolog protein 3 (Homo sapiens) (UniProt Q9UM47). Description: small molecules binding NOTCH3 protein – biochemical, 635/667 nm fluorescence, primary screen (AID 1096). To be noted: small-molecule microarray, 635 nm fluorescence, higher = more signal.
Experiment [20] in a line: probe aEGFR binding to arrayed compounds – biochemical, biotinylated probe, 635/667 nm fluorescence, primary screen (AID 1097).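 Further: probe is a biotinylated anti-EGFR antibody binding compounds printed on slides; score combines fluorescence near 667 nm and signal to noise of each spot.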 To be noted: small-molecule microarray, higher = more signal.

Sequence of Pro-neuregulin-1, membrane-bound isoform (Homo sapiens) (Q02297 whole entry, looked up, the tested form may be a part, canonical isoform): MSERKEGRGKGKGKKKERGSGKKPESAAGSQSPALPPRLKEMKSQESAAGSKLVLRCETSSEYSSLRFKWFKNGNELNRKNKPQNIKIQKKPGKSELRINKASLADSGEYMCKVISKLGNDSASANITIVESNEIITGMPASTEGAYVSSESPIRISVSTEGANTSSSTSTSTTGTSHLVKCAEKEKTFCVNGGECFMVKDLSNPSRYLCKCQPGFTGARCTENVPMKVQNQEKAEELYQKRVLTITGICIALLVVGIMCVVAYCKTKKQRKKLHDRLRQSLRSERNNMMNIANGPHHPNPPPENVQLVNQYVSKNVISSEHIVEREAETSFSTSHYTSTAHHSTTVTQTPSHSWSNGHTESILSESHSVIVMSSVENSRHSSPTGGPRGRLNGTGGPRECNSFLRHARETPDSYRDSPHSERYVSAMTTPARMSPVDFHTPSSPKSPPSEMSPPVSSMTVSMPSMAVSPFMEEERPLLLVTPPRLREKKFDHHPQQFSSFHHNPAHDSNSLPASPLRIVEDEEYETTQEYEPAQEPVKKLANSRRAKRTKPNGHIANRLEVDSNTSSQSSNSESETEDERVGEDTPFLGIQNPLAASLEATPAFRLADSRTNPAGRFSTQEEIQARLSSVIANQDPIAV

On to `C[C@H](c1ccccc1)N1C(=O)[C@H]2[C@@H]3C(=CC[C@H]2C1=O)C(=O)[C@H]1O[C@H]1[C@H]3O`, for which the composite z-score in [1] is -0.518; in experiment [2] it was 0.34; in experiment [3] it was -0.135; in experiment [4], 0.134; in experiment [5], 0.582; in experiment [6], -0.198. Further, the composite z-score in [7] is -0.133; in experiment [9] it was 0.128; in experiment [10] it was -0.289; in [11], -0.511; in experiment [15], -0.597; in experiment [17], -0.0305. In addition, the composite z-score in experiment [18] is 0.447; in [19], 0.172; in experiment [20] it was -0.138. The z-score in experiment [8] is 14.4 (active); in experiment [12], 0.389 (inactive); in [13] it was -1.84 (inactive); in experiment [14], 0.292 (inactive); in [16], -0.295 (inactive).

With `O=C(NN=C1C[C@@H](O)[C@@H](O)[C@@H]2[C@@H]3C(=O)N(c4ccc(F)cc4F)C(=O)[C@@H]3CC[C@@H]12)OCc1ccccc1`, the composite z-score was -0.105 in experiment [1]; 0.361 in experiment [2]; -0.0845 in [3]; 0.215 in [4]; 0.283 in experiment [5]; 0.113 in experiment [6]. The composite z-score in experiment [7] was -0.882; in [9], 0.51; in experiment [10] it was -0.0672; in experiment [11] it was -0.127; in experiment [15], 1.03; in experiment [17] it was -0.11. Besides, the composite z-score in [18] is -0.0944; in [19], 0.57; in experiment [20] it was -0.0616. Further, the z-score is 0.228 (inactive) in [8]; 0.615 (inactive) in experiment [12]; 0.664 (inactive) in [13]; -0.442 (inactive) in [14]; 0.203 (inactive) in experiment [16].

`C#CCCCON=C1C[C@@H](O)[C@@H](O)[C@@H]2[C@@H]3C(=O)N([C@@H](C)c4ccccc4)C(=O)[C@@H]3CC[C@H]12`: the composite z-score in experiment [1] is -0.196; in experiment [2], -0.0639; in [3], -0.127; in experiment [4] it was 0.342; in experiment [5], 0.76; in experiment [6], 0.233. Further, the composite z-score in experiment [7] was 0.755; in experiment [9], 0.342; in [10] it was -0.0994; in [11], 0.37; in experiment [15], 0.773; in [17] it was 0.0008. Moreover, the values for the composite z-score in experiment [18], in [19] and in [20] were 0.573, 0.999 and 0.207, respectively. In addition, the z-score was 0.548 (inactive) in experiment [8]; 0.45 (inactive) in experiment [12]; 0.347 (inactive) in experiment [13]; -0.418 (inactive) in [14]; 0.229 (inactive) in experiment [16].

With `COCC(=C=CC[C@@H](O)c1ccccc1OCCO)CCO`, the composite z-score in [1] was -0.181; in experiment [2], 0.44; in experiment [3] it was 0.0201; in [4], 0.492; in experiment [5], 0.375; in [6] it was 0.19. Besides, the composite z-score was 1.27 in [7]; 0.175 in experiment [9]; -0.0618 in [10]; 0.68 in experiment [11]; 2.36 in experiment [15]; 0.0378 in experiment [17]. In addition, the composite z-score was 0.436 in experiment [18], 0.442 in experiment [19] and -0.0332 in experiment [20]. Moreover, the z-score is 0.0373 (inactive) in experiment [8]; 0.621 (inactive) in [12]; 0.0008 (inactive) in [13]; 0.199 (inactive) in experiment [14]; 0.71 (inactive) in experiment [16].

Take `C#C[C@@H]1Oc2ccccc2S(=O)(=O)N2CCC[C@H]12`: the composite z-score in experiment [1] is -0.311; in experiment [2], 0.143; in experiment [3], -0.114; in experiment [4], 0.0728; in experiment [5], 0.133; in [6], -0.206. The composite z-score in experiment [7] was -0.113; in [9], 0.214; in experiment [10] it was -0.0596; in [11] it was -1.07; in [15] it was -0.875; in experiment [17] it was 0.0886. Further, the results for the composite z-score in experiment [18], in experiment [19] and in [20] were 0.18, -0.176 and 0.056, respectively. In addition, the z-score was -0.587 (inactive) in [8]; -0.0284 (inactive) in experiment [12]; 0.809 (inactive) in experiment [13]; -2.55 (inactive) in experiment [14]; -1.1 (inactive) in experiment [16].
